MITF TRPM1 inh = inhibitors of MITF-dependent TRPM1 promoter reporter, primary screen, cell-based, SK-MEL-5, single point, luciferase; SK-MEL-5 TRPM1 promoter luciferase, 24 h; inhibition, % at 12.5 µM; 330,000 compounds, 0.83% hits;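 active = mean inhibition across replicates of 60% or more, whatever share of single replicates reaches that level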
ABHD5 PLIN5 PPI = ABHD5-PLIN5 interaction inhibitors, primary screen, cell lysate, split luciferase complementation, luminescence; Perilipin-5 (Homo sapiens) + 1-acylglycerol-3-phosphate O-acyltransferase ABHD5 (Homo …; Split G. princeps luciferase complementation, 4 h; inhibition, % at 4 µM; 360,000 compounds, 0.78% hits; AID 602281, 2012;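 active = inhibition above the mean inhibition across every tested compound plus 3 SD, cut at about 22% in these data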;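 also: 0% = DMSO only wells and the 100% control is not disclosed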
Target sequence (Q00G26 whole entry, looked up): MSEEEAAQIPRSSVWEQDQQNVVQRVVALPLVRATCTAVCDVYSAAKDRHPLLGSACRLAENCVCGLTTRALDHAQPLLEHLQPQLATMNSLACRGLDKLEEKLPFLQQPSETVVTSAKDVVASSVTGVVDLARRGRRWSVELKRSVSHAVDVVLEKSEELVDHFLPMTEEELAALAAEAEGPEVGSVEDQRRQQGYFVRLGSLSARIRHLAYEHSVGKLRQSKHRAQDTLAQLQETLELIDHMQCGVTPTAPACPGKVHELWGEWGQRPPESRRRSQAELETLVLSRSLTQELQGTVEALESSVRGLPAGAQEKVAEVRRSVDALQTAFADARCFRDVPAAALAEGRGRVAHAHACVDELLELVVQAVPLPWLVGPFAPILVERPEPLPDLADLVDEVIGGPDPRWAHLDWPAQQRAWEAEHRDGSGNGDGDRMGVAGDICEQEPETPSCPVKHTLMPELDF
Target sequence (Q8WTS1 whole entry, looked up): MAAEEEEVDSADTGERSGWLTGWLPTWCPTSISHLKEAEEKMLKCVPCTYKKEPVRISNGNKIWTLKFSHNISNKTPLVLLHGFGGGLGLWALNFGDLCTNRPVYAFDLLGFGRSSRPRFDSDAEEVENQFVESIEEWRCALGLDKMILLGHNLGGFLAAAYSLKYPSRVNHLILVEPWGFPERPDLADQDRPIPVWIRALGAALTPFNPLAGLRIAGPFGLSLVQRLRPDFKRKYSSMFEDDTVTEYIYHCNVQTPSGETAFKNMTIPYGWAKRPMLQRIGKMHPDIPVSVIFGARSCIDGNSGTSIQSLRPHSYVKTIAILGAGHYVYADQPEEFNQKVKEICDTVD
CF NFkB block = inhibitors of PAF-induced NF-kB signaling, primary screen, cell-based, GFP fluorescence, uHTS | AID 588850, 2011 | inhibition, % at 5 µM | KKLEB NF-kB-GFP reporter, GFP fluorescence overnight | 360,000 compounds, 0.86% hits;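 active = at least 50% inhibition at 5 µM, scaled per plate between neutral and stimulator controls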;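 also: PAF is a Pseudomonas aeruginosa culture filtrate used as stimulus; plate controls were PAF-stimulated DMSO wells for no effect and unstimulated DMSO wells for full effect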
HIF-2a block = HIF-2a reporter inhibitors, primary screen, luminescence, 786-0 RCC cells; AID 624352, 2012; inhibition, % at 18.8 µM; 786-0 RCC cells HIF-2a reporter, luciferase luminescence, overnight; 360,000 compounds, 0.72% hits;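 active = inhibition of the luminescence signal of 40% or more relative to plate controls, in a single-dose primary screen at 18.75 µM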
Peg3 prom inh = Peg3 promoter-driven luciferase inhibitors, primary screen, cell-based, HeLa, luciferase luminescence. AID 588405, 2011. HeLa PEG-Prom luciferase reporter, overnight. inhibition, % at 20 µM. 360,000 compounds, 1.7% hits;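 active = inhibition of at least 50% at 20 µM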
KKLEB tox = cytotoxicity in KKLEB CF airway cells, primary screen, cytotoxicity control for CF NF-kB inhibitor project, cell-based, uHTS, fluorescence assay plates. KKLEB CF airway cells viability, ATPlite luminescence, overnight; hits give low values; cells stimulated with P. aeruginosa culture filtrate. activity change (cytotoxicity), % at 5 µM. 360,000 compounds, 0.36% hits. AID 602141, 2011;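 active = corrected activity change at or below -50% at 5 µM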
* = called active by the depositor; ? = inconclusive; . = not tested or not shown. Only some compounds are listed: those with a hit (about 3% of all), similar ones and a draw of the others.

SMILES	MITF TRPM1 inh	ABHD5 PLIN5 PPI	CF NFkB block	HIF-2a block	Peg3 prom inh	KKLEB tox
Cc1ccc2nc(NNC(=O)c3ccc(S(=O)(=O)N4CCc5ccccc5C4)cc3)sc2c1	77.8*	33.8*	15.7	18.2	44.2	-14.3
CC(C)(C)n1[nH]c2c3c(ccc2c1=O)C(=O)c1ccccc1C3=O	?	2.6	-16.1	-32.5	-26.9	-7.8
COc1cccc2sc(N(CCCN(C)C)C(=O)c3ccc(S(=O)(=O)N4CCCc5ccccc54)cc3)nc12	18.6	18.0	4.9	9.9	53.6*	-16.4
N/C(=N\OC(=O)c1ccc([N+](=O)[O-])cc1)c1cccnc1	-57.9	-2.7	-21.9	-250.6	-153.8	-2.3
COc1cccc(/C=C/c2ccc3cccc(O)c3n2)c1OC	-14.6	3.2	-63.2	-313.3	89.8*	-23.3
COc1ccc(CN(CC(O)COCc2ccccc2)S(=O)(=O)c2ccccc2Br)cc1OC (stereo unspecified)	-7.7	2.5	12.8	5.8	6.1	4.2
CCNc1nc(N)c(C(=O)c2ccc(Cl)s2)s1	-44.0	4.8	54.8*	-299.8	-260.0	5.5
CCOP(=O)(c1ccc(N(C)C)cc1)C(O)c1ccc(OC)cc1 (stereo unspecified)	2.3	-0.7	10.3	13.8	-3.7	-12.3
CC1CCc2nc3ccccc3c(C(=O)OCC(=O)NC3CCS(=O)(=O)C3)c2C1 (stereo unspecified)	-5.7	-5.3	15.1	14.9	5.7	-9.5
COc1cccc(-c2sc3cc(OC)c(OC)cc3c2-c2ccc(OCCN3CCCCC3)cc2)c1	45.3	9.0	20.8	5.8	97.3*	-13.8
N#CC(=C1NC(=O)c2ccccc21)c1nc2ccccc2n1CCO	.	-2.9	-48.3	-118.3	-60.2	21.8
N#C/C(=C(/O)CCl)c1nc2ccccc2[nH]1	79.6*	-1.3	11.9	-63.0	26.9	-11.8
Cc1ccc(C(=O)NCC(=O)OCc2cccc(Br)c2)cc1	-2.2	-9.9	-16.6	11.7	-9.0	0.2
COc1ccc(-c2csc(NC(=O)c3ccc(OCC(=O)N4CCOCC4)c(OC)c3)n2)cc1OC	57.0	4.7	-7.3	14.8	92.2*	-6.9
C#CCOCCOCCOCCNc1nc(N2CCN(C(=O)CCCCCCCCCCNC(=O)[C@@H](CCSC)n3cc(CCO)nn3)CC2)nc(N2CCN(C(=O)CCCCCCCCCCNC(=O)[C@H](CCC(=O)O)n3cc(CCCCCN)nn3)CC2)n1	-12.1	41.3*	7.5	-1.8	-9.5	-17.1
CCCCCc1cc(=O)oc2c(C(CCN3CCCC3)c3ccc(N(C)C)cc3)c(OC)cc(OC)c12 (stereo unspecified)	78.7*	9.2	14.5	14.7	97.2*	-26.7
Oc1ccc(/C=C/c2ccc3ccccc3n2)cc1	69.9*	1.0	-86.6	26.4	46.5	-40.2
Cc1coc2cc3oc(=O)c(CCC(=O)N4C[C@H]5C[C@@H](C4)c4cccc(=O)n4C5)c(C)c3cc12	-0.6	-0.5	-11.1	10.8	9.2	1.2
CCn1c2ccccc2c2nnc(SCC(=O)Nc3c(C)n(C)n(-c4ccccc4)c3=O)nc21	10.4	-2.0	-17.1	12.7	0.4	-1.6
O=C(CCl)Nc1ccc(N=Nc2ccccc2)cc1	4.2	4.7	-52.0	-122.1	107.0*	-13.6
Cc1ccc2nc(N(CCCN(C)C)C(=O)CS(=O)(=O)c3ccccc3)sc2c1	9.5	-3.1	35.4	-5.2	-60.4	-1.1
O=Nc1c(O)c2ccccc2c2ccccc12	97.3*	-27.8	89.0*	24.4	96.5*	-88.2*
CC(=O)NCCNc1nc(NC(C)C)nc2cc(-c3ccccc3)sc12	.	1.6	-9.4	-18.7	-7.2	2.6
O=C(/C=C/c1ccc(N2CCCCC2)c([N+](=O)[O-])c1)c1ccc(O)cc1	-14.5	22.4*	10.7	-224.5	-107.1	-12.7
COc1cccc(-c2sc3ccc(OC)cc3c2-c2ccc(OCCN3CCCC3)cc2)c1	23.1	21.6	12.1	-21.8	97.2*	-7.9
SMILES	MITF TRPM1 inh	ABHD5 PLIN5 PPI	CF NFkB block	HIF-2a block	Peg3 prom inh	KKLEB tox
COc1ccc2cc1Oc1ccc(cc1)C[C@H]1c3c(cc(OC)c4c3Oc3c(ccc5c3[C@H](C2)N(C)CC5)O4)CCN1C	91.3*	9.9	87.2*	21.0	99.7*	-87.6*
COc1ccc(CCNC(=O)c2ccc3c(c2)N(Cc2ccccc2)CCS3)cc1OC	13.1	1.2	16.4	3.2	55.2*	-3.1
CC(NC(=O)CNC(=O)c1cccs1)c1cccc(C(F)(F)F)c1 (stereo unspecified)	0.2	4.0	17.4	9.7	11.6	3.1
CCC(C)c1ccc(C(C)NC(=S)NCc2ccc(F)cc2)cc1 (stereo unspecified)	-2.2	-11.2	43.6	3.5	51.1*	-10.6
COC(=O)c1[nH]c2ccc(Cl)cc2c1NC(=O)CCN1CCN(C2CCCCC2)CC1	2.6	4.7	2.8	18.3	3.9	-0.7
CSc1cccc(CN2CCN(Cc3ccc(F)c(F)c3)C(CCO)C2)c1 (stereo unspecified)	-2.8	0.1	17.2	8.9	13.3	-0.1
CCn1c(=O)cc(N2CCOCC2)[nH]c1=O	-4.9	-1.4	1.0	5.3	-0.5	-5.2
CC(=O)Oc1ccc(-c2nc3ccccc3c(=O)o2)cc1	5.6	-4.8	0.7	23.5	77.3*	12.2
COc1ccccc1OCC(=O)NCCSCc1ccc(Cl)cc1	-11.4	2.8	0.0	6.6	77.3*	-4.9
CC(C)CN1C(=O)C(=O)N(CC(=O)N(C)CC(=O)Nc2ccc(F)cc2)C1=O	-10.8	5.2	18.3	15.7	-5.7	-13.5
O=C(c1cc2nc(-c3ccccc3)cc(-c3ccccc3)n2n1)N1CCN(C(=O)c2ccco2)CC1	6.6	6.9	8.2	23.6	50.4*	-1.2
Cc1ccccc1N(C(=O)c1csnn1)C(C(=O)NC1CCCC1)c1ccncc1 (stereo unspecified)	-5.8	1.5	0.7	3.3	7.7	4.4
CCc1nnc(SCC(=O)NCCC2=CCCCC2)nc1CC	0.5	5.8	-4.6	0.7	-1.9	-0.1
O=C(O)c1cc(Nc2cc(Cl)c3nonc3c2[N+](=O)[O-])ccc1O	-7.8	22.9*	-1.2	-3.6	18.3	3.2
COc1ccc(-c2nc3c(Cl)cc(C(F)(F)F)cn3c2Cc2ccc(C)cc2)cc1OC	.	-8.7	3.8	-0.1	-6.8	-15.1
CCOc1ccc(C(C(=O)NC2CCCC2)N(CCCO)C(=O)c2ccc(-c3ccccc3)[nH]2)cc1 (stereo unspecified)	-14.3	1.6	3.7	-21.5	-8.3	-4.7
COC(=O)c1ccc(N=c2sc(C(=O)OC)cc(=O)n2C)cc1	11.1	-3.3	9.2	25.2	33.2	-6.5
Cc1cccc(C(=O)NNC(=O)c2c(O)c3ccccc3n(C)c2=O)c1	1.7	-1.8	-6.0	-10.5	5.2	8.1
O=C(COC(=O)c1ccccc1)NCc1ccco1	11.4	8.2	8.6	-2.8	-7.1	-93.5*
